This is an account of results in PubChem BioAssay AID540364 (The Scripps Research Institute Molecular Screening Center, 2011).

SMILES strings stand for the structures. Hit rate of the full screen: of about 360,000 compounds, about 2,000 (0.56%) were called active. This is one part of a sample in which actives are shown more often than they occur.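 The calls were made as follows: active = activation above the average of all compounds screened plus 3 SD, cutoff fixed separately per campaign (cut at about 7.5% in these data); inactive = the rest.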

The nature of this assay: FXN promoter activators, primary screen, cell-based, luciferase luminescence, HEK293 lucGAA850 (AID 540364).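 Also: 0% = DMSO wells and 100% = 10 µM SAHA wells.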 Particulars: HEK293 lucGAA850 FXN promoter luciferase reporter, 24 h; at 6 µM; active compounds read high; percent of 10 µM SAHA response.
As to `CC(Sc1nc2c([nH]c3ccccc32)c(=O)n1C)c1ccccc1` (stereo not drawn), the activation was 13.8% (active).

As for `Cc1cc(C)n2nc(C(=O)NC(C)(C)C)nc2n1`, the activation is -0.66% (inactive). Under `Cc1cccc(C(=O)NC2CCN(CC(=O)Nc3cccc(Cl)c3)CC2)c1` stands -1.24% (inactive); under `CCCCn1c(SCC(=O)NCCc2ccc(OC)c(OC)c2)nc2c1c(=O)n(C)c(=O)n2C`, 7.97% (active); under `O=S(=O)(Nc1ccc2nc(-c3ccco3)[nH]c2c1)c1ccccc1`, 2.98% (inactive).

With `COc1cccc(-n2c(SCC(=O)NC3CCS(=O)(=O)C3)nc3ccccc3c2=O)c1` (stereo not drawn), the activation was -0.8% (inactive). `Cc1oc2c(F)c(F)c(F)c(F)c2c1S(=O)(=O)Nc1cccc(C(F)(F)F)c1`: the activation is -1.14% (inactive).

With `CC1(Cc2ccccc2C#N)C(=O)Nc2ccc(-c3ccc4[nH]ccc4c3)cc21` (stereo not drawn), the activation is -5.44% (inactive). Consider `CCOC(=O)c1cc2c(=O)n3ccccc3nc2n(CC(C)C)c1=NC(=O)c1c(-c2c(F)cccc2Cl)noc1C`, for which the activation is 8.16% (active). As for `Cc1ccccc1-n1c(C)cc(/C=N/NC(=O)c2ccc(CN3CCOCC3)cc2)c1C`, the figure is 0.54% (inactive). Consider `O=C(COC(=O)COc1cccc(F)c1)NCC1CCCCC1`, for which the activation was 2.16% (inactive). Under `CCOC(=O)[C@@H]1[C@H]2COc3ccc(Br)cc3[C@H]2N2C(=O)N(c3ccc(C)cc3)C(=O)[C@@]12C` stands 0.65% (inactive).

Turning to `C[C@H]([C@@H](O)[C@@H](O)[C@@H](C)C(C)(C)C)[C@H]1CC[C@H]2C3CC[C@H]4C[C@H](OS(=O)(=O)O)[C@@H](OS(=O)(=O)O)C[C@]4(C)[C@H]3CC[C@]12C` (stereo partly drawn), the activation is -1.51% (inactive).

Turning to `CC(C)(C)c1ccc(C(=O)NNC(=O)Cc2ccccc2)cc1`, the activation is 3.03% (inactive). As for `NC(c1csc(NC(=O)Nc2ccccc2Oc2ccccc2)n1)c1ccccc1Cl` (stereo not drawn), the figure is -1.81% (inactive). Under `O=C1[C@H]2[C@@H](c3ccc(Cl)cc3)N3C(=O)N(c4cccc(F)c4)C(=O)[C@@]3(Cc3ccccc3)[C@H]2C(=O)N1C1CCCCC1` stands 8.92% (active). Consider `COc1ccc(Cl)cc1NC(=O)CN(C)C(=O)c1cc2ccccc2cc1OC`, for which the activation is 0.89% (inactive). As for `CCCCOC(=O)CNc1nnc(SCC(=O)OCC)[nH]c1=O`, the figure is 4.67% (inactive); as for `c1ccc2c(c1)OCC(c1nn3cnnc3s1)O2` (stereo not drawn), 3.93% (inactive). Regarding `C[C@H](CO)N1C[C@H](C)[C@@H](CN(C)C(=O)c2cccc(F)c2)Oc2cc(-c3cncnc3)ccc2S1(=O)=O`, the activation is 0.78% (inactive).

Consider `CC[C@]1(C(=O)OC)[C@H]2C(=O)N(Cc3ccccc3)C(=O)[C@H]2[C@H]2CN=C(SCc3ccccc3)N21`, for which the activation was 15.5% (active). As for `O=C(CCC(=O)Nc1ccccc1)N/N=C/c1ccccc1F`, the activation was 0.15% (inactive). Under `CC(C)(C)C(=O)c1cnc(Nc2ccccc2)s1` stands 8.7% (active). As for `CC1C/C(=N/NC(=O)c2cccs2)CC(C)(C)C1` (stereo not drawn), the figure is 2.63% (inactive); as for `COc1ccc(CCNC(=O)C(=O)NCC2OCCN2S(=O)(=O)c2ccc(F)cc2)cc1OC` (stereo not drawn), -0.5% (inactive). For the molecule `CC(=O)N1CCN(c2ccc(NCc3ccc(C(C)C)cc3)cc2)CC1`, the activation is -1.92% (inactive). Consider `NC(=S)NN=C1CCCC(C(F)(F)F)C1` (stereo not drawn), for which the activation was -0.39% (inactive).

Turning to `O=C(O)CCCCCCCCCC[n+]1ccccc1`, the activation is 0.28% (inactive). Under `CO[C@H]1[C@@H]2C=CO[C@@H](O[C@H]3O[C@@H](CO)[C@H](O)[C@@H](O)[C@@H]3O)[C@@H]2[C@@]2(CO)O[C@@H]12` stands -1.13% (inactive). Consider `Cc1ccc(-n2c(C)cc(/C=C(\C#N)C(=O)NCC3CCCO3)c2C)cc1` (stereo not drawn), for which the activation is 8.72% (active).

As to `O=C(Nc1nccs1)C1CCCN1S(=O)(=O)c1cccc2cccnc12` (stereo not drawn), the activation was -0.14% (inactive).

As for `Cc1ccc2cc(/C=N/NC(=O)[C@@H]3CCCN3)c(Cl)nc2c1`, the activation is 0.79% (inactive). Under `O=C(/C=C/Nc1ccccc1)c1cnc(-c2ccccc2)s1` stands -1.96% (inactive); under `COc1ccccc1CNC(=O)C1Cc2ccccc2C(=O)O1` (stereo not drawn), -0.56% (inactive).

On to `COc1ccc(C2CC(=O)Nc3sc(=N)c4c(N)c(C#N)c(N)nc4c32)cc1OC` (stereo not drawn), for which the activation is 5.47% (inactive). With `COc1ccc(CCNS(=O)(=O)c2cc3c(cc2C)NC(=O)CO3)cc1OC`, the activation is -0.37% (inactive). As for `COc1ccc(OC)c(S(=O)(=O)N(C)CC(=O)N2CCN(c3ccccc3)CC2)c1`, the figure is -1.26% (inactive); as for `CCOC(=O)c1cc2cc(C)ccc2[nH]1`, 7.85% (active). As for `Cc1cccn2c(=O)c3cc(C(=O)NC4CCCCC4)sc3nc12`, the figure is 2% (inactive); as for `COc1ccc(-n2nc(C(=O)NCC(=O)Nc3cccc(C)n3)c3ccccc3c2=O)cc1`, -0.56% (inactive); as for `Cc1ccc(NC(=O)c2sc3nc(N)c(C#N)cc3c2N)cc1`, 9.04% (active). As for `CCOc1ccc(NC(=S)N2CCCCCC2)cc1`, the figure is 1.3% (inactive).

`CCCNC(=O)CCc1c(C)nc2c(c(C)nn2-c2ccc(C)cc2)c1C`: the activation is 0.2% (inactive).

Consider `CCOC(=O)c1c(C)oc2cc(Br)c(OCC(N)=O)cc12`, for which the activation was -1.34% (inactive).

Consider `O=C(Nc1ccc(F)cc1)c1cc2c(s1)CCCC2`, for which the activation was 2.99% (inactive).

Take `CN(C)S(=O)(=O)c1ccc2oc(SCC(=O)Nc3ccccc3F)nc2c1`: the activation was 7.74% (active). As for `CC(C)c1cc(C(=O)O)n[nH]1`, the activation was -1.31% (inactive). For `COc1cc(C=NC2CCCCC2)ccc1O`, the activation is -0.66% (inactive).

In the case of `CC12C(=O)N(c3ccccc3)C(=O)C1C(c1ccccc1)N1CCCN12` (stereo not drawn), the activation is -0.94% (inactive).

Turning to `COc1ccc(C(CNC(=O)c2cc3c(s2)CCCC3)N2CCOCC2)cc1` (stereo not drawn), the activation is 1.32% (inactive). `COc1cccc(-n2cc3c(c2-c2ccccc2)c(=O)n(C)c(=O)n3C)c1`: the activation is 1.09% (inactive). `Cc1ccc(C(=O)NNc2ncnc3ccccc23)cc1`: the activation is 7.73% (active). As to `O=C(Nc1nnc(S(=O)(=O)N2CCOCC2)s1)c1cccc(Br)c1`, the activation is 3.61% (inactive). Under `CC(C)(C)N1C(=O)[C@H]2[C@@H](c3ccc(Br)cc3)N3C(=O)N(c4cccc(Cl)c4)C(=O)[C@@]3(C)[C@H]2C1=O` stands 14.1% (active); under `COc1ccc(Br)cc1S(=O)(=O)N1CCN=C1C`, 2.93% (inactive); under `O=C(CN1C(=O)NC2(CCCC2)C1=O)NCC1CCCO1` (stereo not drawn), 0.59% (inactive). Under `Cc1cc(C(=O)O)c(S(C)(=O)=O)s1` stands -0.08% (inactive). As for `C[C@H](CO)N1C[C@H](C)[C@@H](CN(C)S(=O)(=O)c2ccc(Oc3ccccc3)cc2)OCc2cn(nn2)CCCC1=O`, the figure is -2.73% (inactive); as for `CCCCCOc1ccc(CSC2=NCCN2)cc1[N+](=O)[O-]`, 8.36% (active).

Regarding `CC(C)(C)c1ccc(C(=O)NCc2ccco2)cc1`, the activation was 8.75% (active). As for `CCCCN(CC(=O)NC(C)(C)C)C(=O)C(=O)Nc1ccc2c(c1)OCCO2`, the figure is 0.41% (inactive). In the case of `COc1ccc(Cl)cc1NC(=O)CN(C)C(=O)CCCc1c[nH]c2ccccc12`, the activation is 9.56% (active). Under `Clc1ccc(-c2nnc(-c3ccccc3)nc2N2CCSCC2)cc1` stands -1.26% (inactive). For `O=C1N=C(N2CCCC2)S/C1=C\c1cccc(Br)c1`, the activation was 8.18% (active). As for `Cc1ccc(CN(C(=O)c2sc3ccccc3c2Cl)C2CCS(=O)(=O)C2)cc1` (stereo not drawn), the figure is 1.1% (inactive); as for `Oc1cccc2cc(-c3ccncc3)cnc12`, 2.66% (inactive); as for `COc1ccccc1-c1nnc(SCC(=O)N2CC(C)CC(C)C2)o1` (stereo not drawn), 3.31% (inactive). As for `Cc1cc(C)c2c(-n3cccc3)c(C(=O)NNS(=O)(=O)c3ccc(F)cc3)sc2n1`, the figure is -0.88% (inactive); as for `COc1ccc(-c2cc(NC(C)=O)c3ncc(-c4cc(OC)c(OC)c(OC)c4)n3c2)cn1`, -2.13% (inactive); as for `CCC(C)(C(=O)NC1CCCC1)N(C(=O)CNC(C)=O)c1ccc(C)cc1` (stereo not drawn), -0.84% (inactive).

As to `COc1ccc(-c2cc(C(=O)N(C)Cc3ccc(OC)c(OC)c3OC)c3ccccc3n2)cc1OC`, the activation was -6.82% (inactive). Under `CCOC(=O)C1CCN(C(=O)c2ccc3c(=O)n4nc(Nc5ccccc5CC)sc4nc3c2)CC1` stands 0.72% (inactive); under `COc1ccc(-c2csc(Cc3nc(O)cs3)n2)cc1`, 21.7% (active); under `CCOC(=O)C(=Cc1ccccc1)C(=O)c1ccccc1`, -4.25% (inactive). On to `Cc1cccc(NC(=O)CN2CCCN(S(=O)(=O)c3ccc(Br)s3)CC2)c1`, for which the activation was 0.67% (inactive). As for `CCOC(=O)C1Sc2[nH]c(=O)sc2C(c2ccc(Cl)cc2)C1C(=O)OCC` (stereo not drawn), the figure is -10.5% (inactive); as for `Cc1ccc(C2CC(c3cccc(C)c3)n3nc(N)nc3N2)cc1` (stereo not drawn), -0.54% (inactive); as for `O=c1c2c(-c3ccccc3)ccnc2[nH]n1-c1ccccc1`, 2.17% (inactive). As for `CCCn1nnc2sc3c(c2c1=O)CCC(C)C3` (stereo not drawn), the figure is 4.15% (inactive). As for `CCOc1ccc(N2C(=O)CC(N(CCc3ccc(OC)c(OC)c3)C(=S)Nc3ccccc3)C2=O)cc1` (stereo not drawn), the figure is 8.9% (active); as for `O=C(CNCCC1=CCCCC1)Nc1ccccc1N1CCCCCC1`, -0.31% (inactive). Turning to `CCNC(=O)N(CC)C[C@H]1N[C@@](CC)(C(=O)OC)[C@H]2C(=O)N(Cc3ccccc3)C(=O)[C@@H]12`, the activation is 0.95% (inactive). Under `Cc1ccc(C(=O)N2CCC(n3nccc3NC(=O)Nc3cccc(F)c3)CC2)cn1` stands -1.64% (inactive). Under `CC[C@]1(C(=O)OC)[C@H]2C(=O)N(Cc3ccccc3)C(=O)[C@H]2[C@H]2CN=C(SCc3ccc(C#N)cc3)N21` stands 13.3% (active); under `O=C(O)c1ccccc1N=N/C(=N/Nc1cc(S(=O)(=O)O)ccc1O)c1ccccc1`, -1.25% (inactive). Regarding `CSc1ccccc1-c1nnc(-c2ccc(Cl)cc2)o1`, the activation was 5.35% (inactive). As for `Cc1ccc2c(c1)N(CC(=O)NCC1CCCO1)C(=O)CO2` (stereo not drawn), the figure is 0.58% (inactive).

As to `CC(C)[C@H](NC(=O)c1ccc(F)cc1)C(=O)OCC(=O)NC(=O)c1cccn1C`, the activation was 0.53% (inactive).
